Data on 39 molecules can be found in PubChem BioAssay.

For part of these data: Measured potencies and affinities stand elsewhere. Calls of active or inactive are those of the source. Unless noted, the limit is not given here; nearly all actives have IC50 up to about 0.98 µM.

Tested on in the first assay: not listed separately
The assay can be described thus: inhibition of 3D7 malaria parasite growth – strain 3D7 (AID 2306; call rule not given here;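 also: 0% = DMSO wells and 100% = chloroquine plus artemisinin control wells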). Conditions: P. falciparum 3D7 erythrocytic growth, LDH absorbance, 72 h; at 2 µM; hits give high values.
For `CCCCCCCn1c(=N)n(CC(O)c2ccc(Cl)c(Cl)c2)c2ccccc21` (centres undefined), the growth inhibition was 98% (active).
The same measure, in the same setting: for `O=C(Nc1cccc(C(F)(F)F)c1)c1cccc2[nH]c(C(F)(F)F)nc12` the value was 100% (active); for `Cc1cccc2[nH]c(-c3ccc(-c4ccc(NC(=O)c5cncn5C)cc4)s3)nc12`, 102% (active); for `Nc1c(Cl)cc(C(O)CNCCCCCOCCc2ccc3ccccc3n2)cc1Cl` (centres undefined), 98% (active).

Another assay deals with Calcium-dependent protein kinase 1 (Plasmodium falciparum (isolate 3D7)) (UniProt P62344). Briefly: PfCDPK1 kinase inhibitors, biochemical, TCAMS library (AID 1159585).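 Also: inhibitors leave more ATP so luminescence rises with inhibition.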 To be noted: recombinant PfCDPK1, Kinase-Glo ATP depletion luminescence.
Sequence of Calcium-dependent protein kinase 1 (Plasmodium falciparum (isolate 3D7)) (P62344 whole entry, looked up): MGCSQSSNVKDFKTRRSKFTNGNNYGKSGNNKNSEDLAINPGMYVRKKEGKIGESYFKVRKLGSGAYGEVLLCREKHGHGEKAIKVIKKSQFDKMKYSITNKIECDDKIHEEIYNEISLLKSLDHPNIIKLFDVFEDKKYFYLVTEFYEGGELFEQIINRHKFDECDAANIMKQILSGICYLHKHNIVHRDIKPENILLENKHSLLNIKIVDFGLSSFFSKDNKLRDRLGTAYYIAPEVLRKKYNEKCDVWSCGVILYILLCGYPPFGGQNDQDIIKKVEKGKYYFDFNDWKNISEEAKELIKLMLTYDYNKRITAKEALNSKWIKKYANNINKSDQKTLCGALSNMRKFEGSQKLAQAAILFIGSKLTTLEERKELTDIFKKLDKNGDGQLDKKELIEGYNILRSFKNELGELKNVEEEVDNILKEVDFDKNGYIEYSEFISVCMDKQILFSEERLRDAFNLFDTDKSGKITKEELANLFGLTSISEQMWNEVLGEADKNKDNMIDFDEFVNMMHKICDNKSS
As to `COc1cc(OC)cc(C(=O)Nc2ccc(Nc3nc(C)cc(N(C)C)n3)cc2)c1`, the result was inactive.
On the same count and under the same terms, under `Cc1ccc(C=C2SC(=Nc3ccccc3)NC2=O)c(C)c1` stands “inactive”; under `CC(C)(C)c1nn(-c2ccccc2)c2[nH]c(=O)c(CNCc3ccc4c(c3)OCO4)cc12`, “inactive”.
The same measure, in the same setting: under `Cc1[nH]nc2cc(Nc3nccc(Nc4ccc(Oc5ccccc5)cc4)n3)ccc12` stands “inactive”; under `Cc1cc(Nc2ccc(OCc3ccccc3Cl)cc2)c2cc(Cl)ccc2n1`, “inactive”.
Still for that read-out and setting: under `O=C(NCCc1cccc(F)c1)c1cc(Br)cc(N2CCN(c3ccncc3)CC2)c1` stands “inactive”; under `COC(=O)/C=C/c1ccc(CCC(C)NCC(O)c2cccc(Cl)c2)cc1` (centres undefined), “inactive”; under `O=[N+]([O-])c1ccc(C(O)CNCCc2ccccc2)cc1OCc1ccccc1` (centres undefined), “inactive”.
Consider `Cc1sc2nc(CSc3ccccc3)nc(N3CCN(CC(=O)NC4CC4)CC3)c2c1C`, for which the outcome was inactive.
Still for that read-out and setting: for `O=C(c1ccc(F)c2ccccc12)N1CCc2cc3nccc(N4CCN5CCC[C@H]5C4)c3cc21` the value was “inactive”.
The same measure, in the same setting: for `Cc1[nH]c2ccccc2c1C(=O)C(C)Sc1n[nH]c(-c2ccccc2Br)n1` (centres undefined) the value was “inactive”.
On the same count and under the same terms, for `CN(C)CCCOc1cc(NC(=O)Nc2ccc(-c3ccncc3)c3ccccc23)ccc1I` the value was “inactive”; for `CC[C@H](C)CNC(=O)c1cncc(-c2ccc(CNCC3CNCCCO3)cc2)c1` (some centres undefined), “inactive”; for `Cc1cnc(C(=O)Nc2cccc(-c3cccc(-c4nc5ccc(F)cc5[nH]4)c3)c2)cn1`, “inactive”.
Take `O=C(NCc1cc2c(cc1Cl)OCO2)c1ccc(CNC2CCN(Cc3ccccc3)CC2)cc1`: the outcome was inactive.
For `CCN1CCN(Cc2c(O)ccc3c(=O)c(Oc4cc(C)cc(C)c4)c(C(F)(F)F)oc23)CC1`, the outcome was inactive.
Take `O=S(=O)(c1ccc(OCc2ccc(Cl)cc2)cc1)c1cc2c(cc1OCc1ccccc1)CCN(CC1CC1)CC2`: the outcome was inactive.
Turning to `CC(C)CC(=O)Nc1cc(=O)[nH]c2nc(-c3ccccc3)nn12`, the result was inactive.
The same measure, in the same setting: for `COc1ccc(-c2ccc(NC(=O)c3ccc(F)cc3)cc2)cc1CN1CCCN(C)CC1` the value was “inactive”.
For `CC(C)(C)c1ccc(CNC(=O)c2ccc(-c3nc4ccc(C(C)(C)C)cc4[nH]3)cc2)cc1`, the result was inactive.
Same read-out and setting: under `COc1ccccc1C1CCN(C2CCC(NC(=O)/C=C/c3cccc(C(F)(F)F)c3)CC2)CC1` (centres undefined) stands “inactive”.
As for `COC(=O)c1ccc(-c2ccc(C(=O)NCC3CCN(c4nc(N)c5cc(OC)c(OC)cc5n4)CC3)cc2)cc1`, the result was inactive.
Consider `COc1nc2c(CCN3CC[C@H](NCc4ccc5c(c4)NC(=O)CO5)[C@H](O)C3)c(Cl)cnc2cc1F`, for which the result was inactive.
Same read-out and setting: under `CCCCCC1c2[nH]c3ccccc3c2CCN1C(=O)OCc1ccccc1` (centres undefined) stands “inactive”.
On the same count and under the same terms, under `CCC[C@@H]([C@@H](CC1CCCCC1)C(=O)N[C@H](C(=O)Nc1nccs1)C(C)(C)SCCNC(=O)OCc1ccccn1)N(O)C=O` stands “inactive”; under `N=c1c(C(=O)NCc2ccccc2)cc2c(=O)n3ccccc3nc2n1CCc1ccccc1`, “inactive”.
The same measure, in the same setting: for `CN(CCCCCN1CCC(NC(=O)Nc2ccc(Oc3ccccc3)cc2)C1)C(=O)/C=C/c1ccc(Cl)c(Cl)c1` (centres undefined) the value was “inactive”; for `Cc1noc(C)c1-c1cccc(CNCc2ccc(-c3ccc(-c4nc5c(C)cccc5[nH]4)cc3)cc2)c1`, “inactive”; for `CCN(CC)CCN(Cc1ccc(-c2ccc(C(F)(F)F)cc2)cc1)C(=O)Cn1cc(CCCc2cccc(F)c2F)c(=O)c2ccccc21`, “inactive”.
Turning to `COC(=O)c1c(NC(=O)c2cccc(C(F)(F)F)c2)sc2c1CCN(Cc1ccccc1)C2`, the outcome was inactive.
On the same count and under the same terms, under `O=C(Nc1cccc(-c2ccc(-c3nc4ccc(C(F)(F)F)cc4[nH]3)s2)c1)c1ccncc1` stands “inactive”.
On to `CN(C)CCCOc1ccc(CCNCc2cccc(Oc3ccc(Cl)cc3)c2)cc1`, for which the result was inactive.
Consider `COc1cc2ccccc2cc1CNCCCCCCNCc1cc2ccccc2cc1OC`, for which the outcome was inactive.
Still for that read-out and setting: under `COc1ccc(C(=O)CCC(=O)N(Cc2ccc(-c3ccc(CNCCc4ccc(S(C)(=O)=O)cc4)cn3)cc2)Cc2ccc3c(c2)OCO3)cc1F` stands “inactive”; under `CCN1CCCC1CN(Cc1ccc(-c2ccc(C(F)(F)F)cc2)cc1)C(=O)Cn1c(CCc2cccc(F)c2F)nc(=O)c2ccccc21` (centres undefined), “inactive”.
